# From PubChem BioAssay (NCI)
# About 83,000 compounds went through this panel and 20% of them were active in at least one assay; those are over-represented in the sample as a whole.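 Activity criterion: percent growth below 10, measured after cells in 96-well plates were exposed to a single compound concentration for 48 hours.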 Activity calls are given as the source filed them.
# Test system: NCI-H460 lung
# Assay: NCI-60 one-dose screen, 48 h (100 = growth as untreated, 0 = no growth, -100 = all killed)
# Details: 10 µM unless noted
row,Structure (SMILES),growth
1,CCOC(=O)c1cc(C(=O)c2ccc(O)c(O)c2)n2ccc(-c3ccn4c(C(=O)c5ccc(O)c(O)c5)cc(C(=O)OCC)c4c3)cc12,101% (inactive)
2,CC1C(/C=N/Nc2ccccc2)C(C#N)(C#N)C1(C#N)C#N (stereo not given),87.9% (inactive)
3,O=C(/C=C/c1ccc(C(F)(F)F)cc1)Nc1ccc(C=C2c3ccccc3C(=O)c3ccccc32)cc1,62.3% (inactive)
4,CC/C=C\C[C@H](O)C/C=C1/C(=O)C=C[C@@]1(C)C/C=C\CCCC(=O)OC,110% (inactive)
5,COc1cc(-c2nn(-c3ccc(C(=O)O)cc3)cc2C(=O)O)ccc1O,61.9% (inactive)
6,COc1ccc(O)c(N=Nc2nccs2)c1,101% (inactive)
7,NCCNc1nc(Nc2ccc(-c3nc4ccccc4[nH]3)cc2)c2cn[nH]c2n1,54.9% (inactive)
8,COc1cc(-c2nn(-c3ccc(Br)cc3)cc2C(=O)O)ccc1O,103% (inactive)
9,OCCN1CCN(c2nc(Nc3ccc(-c4nc5ccccc5[nH]4)cc3)c3cn[nH]c3n2)CC1,-85.4% (active)
10,O=c1oc2c(C(F)(F)F)cccc2cc1-c1csc(Nc2ccc(OCCF)cc2)n1,4.07% (active)
11,N#Cc1nnn(-c2ccc(S(N)(=O)=O)cc2)c1NC(=O)CCl,104% (inactive)
12,C=C1C(=O)O[C@H]2[C@H]1CC/C(C=Nc1ccc(C(F)(F)F)cc1N)=C\CC[C@@]1(C)O[C@@H]21,15.3% (inactive)
13,CSc1ccc(-c2ccccc(=O)c2O)cc1,2.89% (active)
14,Clc1ccc2c(NCCNc3nc(N4CCCCC4)nc4ccccc34)ccnc2c1,-39.4% (active)
15,Cn1ccnc1C(=O)/C=C/c1ccc(CC(=O)Nc2ccccc2)cc1,-19% (active)
16,CC(C)CSc1nc(N)nc2c1ncn2C1OC(CO)C(O)C1O (stereo not given),104% (inactive)
17,Cc1cc(N[C@@H]2CCC[C@H](Nc3ccnc4cc(Cl)ccc34)C2)nc(N2CCCCCC2)n1,-70.9% (active)
18,CC(C)(CCCN=C(N)Nc1ccc(Cl)cc1)c1ccc(F)cc1,46.1% (inactive)

row,Structure (SMILES),growth
1,COc1ccc(-c2nc(SCC(=O)Nc3ccc(C(=O)/C=C/c4ccc(Cl)cc4)cc3)[nH]c(=O)c2C#N)cc1,99.1% (inactive)
2,FC(F)(F)Oc1ccc2nc3nc4ccc[nH]c4cc3c2c1,46.2% (inactive)
3,CCOC(=O)C(C)(C#N)C1C=CCCC1 (stereo not given),98.8% (inactive)
4,O=C1/C(=C/c2ccc(OCCCOc3ccc(Cl)cc3)cc2)N=C2SCCCN12,98.1% (inactive)
5,COc1cc(-c2nn(-c3ccc(C)cc3)cc2C(=O)O)ccc1O,104% (inactive)
6,CC(=O)c1cc2c(N)c(C(=O)Nc3cccc(F)c3C)sc2nc1C,83.1% (inactive)
7,COc1ccc(C2C(C#N)=C(N)Oc3n[nH]c(-c4cccs4)c32)cc1I (stereo not given),101% (inactive)
8,CC(=O)c1cc(C(=O)c2ccc3c(c2)Sc2ccccc2N3)n2ccccc12,2.97% (active)
9,CCOC(=O)c1c(C(=O)OCC)c2cc(-c3ccn4c(C(=O)c5ccccc5)c(C(=O)OCC)c(C(=O)OCC)c4c3)ccn2c1C(=O)c1ccccc1,98.3% (inactive)
10,Cc1cc(N2CCCC2)nc(NC2CCCC(Nc3ccnc4cc(Cl)ccc34)C2)n1 (stereo not given),-66.3% (active)
11,COc1ccc2c(c1)CC/C(=C\c1cncc(Br)c1)C2=O,103% (inactive)
12,CCc1nc(N)nc(N)c1C#CC(C)c1ccc(-c2ccncc2)cc1Cl (stereo not given),5.02% (active)
13,CC(=O)O[C@H]1C(=O)[C@@]2(C)[C@H]([C@H](OC(=O)c3ccccc3)[C@]3(O)C[C@H](OC(=O)[C@H](OC(=O)CCC(=O)OC4CCC(S/N=C(N)/N=C(\N)N(C)C)CC4)[C@@H](NC(=O)c4ccccc4)c4ccccc4)C(C)=C1C3(C)C)[C@]1(OC(C)=O)CO[C@@H]1C[C@@H]2O (stereo not given in full),7.58% (active)
14,CCNC(=O)Oc1ccc(/C(=C(\C)c2ccc(Cl)cc2)c2ccc(OCCN3CCCCC3)cc2)cc1,22.3% (inactive)
15,CCOc1ccc(C(C)=O)cc1NC(=O)c1cccc(-c2nnn(CC)n2)c1,12.1% (inactive)
16,CC/C=C\C[C@H]1C/C=C2/C(=O)C=C[C@H]2C/C=C\CCCC(=O)O1,27.4% (inactive)
17,COc1cccc2c1C(=O)c1c(O)c3c(c(O)c1C2=O)C[C@](O)(C(=O)CO)C[C@H]3O[C@@H]1C[C@@H](NC(=O)CCCCCN(C)C2(c3ccc(F)cc3)CC3CCC2C3)[C@H](O)[C@@H](C)O1 (stereo not given in full),-84.2% (active)
